This is a sample that favours compounds with a hit; in the whole collection about 9.3% have one here.
ELG1 repair inh – blocks ELG1-dependent DNA repair in HEK293T cells; HEK293T ELG1-luciferase reporter, luminescence, 16 h; DNA damage induced by 5-fluorouridine; Potency, µM (top dose mostly 46.1 µM), inactives show top-dose activity change, negative = inhibition, hits mostly inhibitors; actives 2.3% (n = 330,000); note: % is set by controls: 0 for no effect and ±100 for the full control effect; nearly all actives have a fitted effect of over 55% in size
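DMSO vehicle served as the neutral condition. Each well held 2,000 cells given 5-fluorouridine plus compound; after 16 hr at 37 °C/5% CO2, ONE-Glo was added and luciferase measured 30 min later.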
NPC1 promoter act – activates the NPC1 promoter; Huh7 NPC1 promoter luciferase reporter, 24 h; Potency, µM (highest dose often 9.22 µM), without a hit: at the highest dose activation, hits mostly activators; actives 2.4% (n = 320,000); note: % of control where 0% means no effect; nearly all actives have a fitted effect of over 60% in size
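Cells: Huh7 expressing luciferase under the NPC1 promoter, 1500/well. Seeded 2 h, compound added, incubated 24 h at 37 °C. Luciferase reagent, 10 min ambient, then luminescence.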
ELG1 genotoxic – genotoxicity induction in ELG1-luciferase HEK293T cells. Potency, µM (highest dose often 46 µM), for the others: at the top dose activity change, positive = activation, usual class: activators. actives 1.3% (n = 330,000). AID 504466. HEK293T ELG1-luciferase reporter, luminescence, 16 h; note: % of control where 0% means no effect; nearly all actives have a fitted effect of over 60% in size
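Step 1: seed 2,000 HEK293T ELG1-luciferase cells per well. Step 2: add compound or DMSO, incubate 16 hr at 37 °C. Step 3: ONE-Glo, 30 min at room temperature, read luminescence.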
FLuc counter – counter-screen for miR-21 project: firefly luciferase inhibitors or activators; P08659; purified FLuc, Km substrates, luminescence inhibition; Potency, µM (doses to about 57.5 µM), for inactives: top-dose activity change, negative = inhibition, hits mostly inhibitors; actives 6.9% (n = 360,000);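 note: plate controls were vehicle for no effect and reference inhibitor for full effect; nearly all actives have a fitted effect of over 55% in size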
Target sequence (P08659 whole entry, looked up): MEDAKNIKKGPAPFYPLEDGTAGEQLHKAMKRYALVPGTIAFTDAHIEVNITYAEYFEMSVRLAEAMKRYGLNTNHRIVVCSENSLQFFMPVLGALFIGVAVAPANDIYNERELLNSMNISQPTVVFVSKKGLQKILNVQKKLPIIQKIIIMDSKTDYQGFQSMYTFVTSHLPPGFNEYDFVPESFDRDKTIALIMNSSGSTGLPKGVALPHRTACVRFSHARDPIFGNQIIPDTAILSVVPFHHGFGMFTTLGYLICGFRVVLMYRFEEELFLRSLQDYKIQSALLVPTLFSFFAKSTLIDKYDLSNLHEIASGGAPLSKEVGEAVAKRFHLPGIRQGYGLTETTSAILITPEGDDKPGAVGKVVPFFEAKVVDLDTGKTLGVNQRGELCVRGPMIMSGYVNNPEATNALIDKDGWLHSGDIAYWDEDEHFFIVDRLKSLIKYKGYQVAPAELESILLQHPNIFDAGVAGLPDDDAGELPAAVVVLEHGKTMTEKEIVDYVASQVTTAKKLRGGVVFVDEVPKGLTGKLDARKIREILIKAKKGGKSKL
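Biochemical qHTS of compounds, final roughly 60 µM downward over six points, against 10 nM purified firefly luciferase using Km concentrations of substrates (10 uM D-luciferin, 10 uM ATP) in Tris acetate pH 7.5 buffer; luminescence output.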
SMN2 splice up – SMN2 splice variant enhancement. actives 2.8% (n = 210,000). Potency, µM (top dose mostly 46.1 µM), inactives show at the highest dose activity change, positive = activation, actives largely listed as activators. HEK293 SMN2-luciferase splicing reporter, luminescence, 30-36 h. AID 1458; note: % of control where 0% means no effect; nearly all actives have a fitted effect of over 55% in size
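HEK293 cells carry an SMN2 […]–luciferase reporter in which exon 7 inclusion puts luciferase in frame. Cells were plated 10-12 h before compound addition, then incubated 30-36 h at 37C. ONE-Glo luminescence was read; sodium butyrate at 4.5 mM final served as control.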
Rab9 promoter act – activators of Rab9 promoter; Huh7 Rab9 promoter-luciferase reporter, luminescence, 24 h; Potency, µM (top dose mostly 9.22 µM), without a hit: at the top dose activation, negative = inhibition, actives largely listed as activators; actives 2.8% (n = 320,000); note: % of control where 0% means no effect; nearly all actives have a fitted effect of over 60% in size
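Steps: seed 1500 Huh7 Rab9-luc cells per well, rest 2 h at 37 °C; add compound in DMSO; incubate 24 h; add luciferase reagent, 10 min ambient; read luminescence.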
An asterisk follows results filed as active. Calls come from the whole dose curve; as a rule, active = well fitted curve in the direction sought with a large enough effect; inconclusive = small, poorly fitted or top-dose-only effect, or another doubt; inactive = no such curve, though single readings can be large; an effect the other way counts as inactive or inconclusive. Potency is the fitted concentration of half-maximal effect.

Results for COc1ccc(-c2cc(C(=O)N3CCOCC3)c3ccccc3n2)cc1OC ?
ELG1 repair inh: -22%; NPC1 promoter act: -2%; ELG1 genotoxic: -3%; FLuc counter: inconclusive; Rab9 promoter act: -5%

Results for CCc1ccc(/C=C2\SC(=S)N(CCC(=O)NCCCN3CCOCC3)C2=O)cc1 ?
ELG1 repair inh: 7%; NPC1 promoter act: 15%; ELG1 genotoxic: 9%; FLuc counter: 6.7µM*; Rab9 promoter act: -14%

How did O=C(O)COCC(=O)Nc1ccc2c(c1)oc1ccccc12 do in these assays?
ELG1 repair inh: 17%; NPC1 promoter act: -2%; ELG1 genotoxic: 1%; FLuc counter: 17µM*; Rab9 promoter act: 0%

What do the screens show for `CSc1nnc(-c2ccc(Cl)cc2Cl)o1`?
ELG1 repair inh: inconclusive; NPC1 promoter act: inconclusive; ELG1 genotoxic: inconclusive; FLuc counter: 12µM*; SMN2 splice up: 16%; Rab9 promoter act: inconclusive

How did COc1ccc(C2SCCN2C(=S)Nc2ccc(Cl)cc2)cc1 (stereo unspecified) do in these assays?
ELG1 repair inh: 16%; NPC1 promoter act: 3%; ELG1 genotoxic: 0%; FLuc counter: -13%; SMN2 splice up: -10%; Rab9 promoter act: 3%

What do the screens show for `COc1cc2nc3c4ccccc4n(CC#N)c3nc2cc1OC`?
ELG1 repair inh: -5%; NPC1 promoter act: inconclusive; ELG1 genotoxic: 1%; FLuc counter: inconclusive; SMN2 splice up: -9%; Rab9 promoter act: 2%

How did Cc1csc(NC(=O)CCc2c(C)nc3cc(-c4cccc(F)c4)nn3c2C)n1 do in these assays?
ELG1 repair inh: inconclusive; NPC1 promoter act: 0%; ELG1 genotoxic: -11%; FLuc counter: 6%; SMN2 splice up: -44%; Rab9 promoter act: -7%

Results for Cn1c(C(C#N)C(=O)Cc2cccc3ccccc23)nc2ccccc21 (stereo unspecified) ?
ELG1 repair inh: -7%; NPC1 promoter act: -5%; ELG1 genotoxic: -9%; FLuc counter: -1%; SMN2 splice up: -9%; Rab9 promoter act: -6%

How did CCC(=O)NN1CCN(c2ccncc2S(=O)(=O)N2CCCCC2)CC1 do in these assays?
ELG1 repair inh: -2%; NPC1 promoter act: -3%; ELG1 genotoxic: 0%; FLuc counter: 4%; Rab9 promoter act: 2%

Results for CCOC(=O)N1CCN(c2ccc(C(=O)CC)cc2F)CC1 ?
ELG1 repair inh: inconclusive; NPC1 promoter act: 0%; ELG1 genotoxic: 7%; FLuc counter: -1%; SMN2 splice up: -11%; Rab9 promoter act: -4%

What do the screens show for `Cc1cccc(NC(=O)c2ccc3c(c2)CCN3S(=O)(=O)c2ccccc2)c1C`?
FLuc counter: -7%; SMN2 splice up: 0%

How did CCN(CC)S(=O)(=O)c1cccc(C(=O)c2c(C)cc3ccccn23)c1 do in these assays?
ELG1 repair inh: inconclusive; NPC1 promoter act: 4%; ELG1 genotoxic: 0%; FLuc counter: -2%; SMN2 splice up: -48%; Rab9 promoter act: 12%

Results for CN(c1ccccc1)S(=O)(=O)c1ccc(Cl)c(C(=O)Nc2nc3ccccc3[nH]2)c1 ?
ELG1 repair inh: 23µM*; NPC1 promoter act: -1%; ELG1 genotoxic: -13%; FLuc counter: 0%; SMN2 splice up: -50%; Rab9 promoter act: -1%

Results for Nc1c2c(nc3sc4c(c13)CCCC4)-c1ccccc1CC2 ?
ELG1 repair inh: inconclusive; NPC1 promoter act: 0.5µM*; ELG1 genotoxic: 0.73µM*; FLuc counter: 0.13µM*; Rab9 promoter act: 0.14µM*

What do the screens show for `Cc1ccc(-c2cc(C(=O)N3CCN(c4ccccc4O)CC3)c3ccccc3n2)o1`?
ELG1 repair inh: 4%; NPC1 promoter act: inconclusive; ELG1 genotoxic: 0%; FLuc counter: 0.76µM*; Rab9 promoter act: 2.2µM*

High-throughput results: PubChem BioAssay, National Center for Advancing Translational Sciences (NCATS)
